Data: ChEMBL document CHEMBL3988442, “University of Dundee, Small-Polar-MMV Screening Library” (2021)
Among all 48,000 compounds or so, about 13,000 (27%) showed an effect of 50% or more. The list shows a part of the results.

What follows are molecules tested on Wolbachia pipientis (assay: Anti-Wolbachia Cell-Based Screen). Settings: 5 µM.
Format: functional
Parameters: scale not given: in the data most compounds retested in dose-response had high values

| Structure (SMILES) | Percent Effect [%] |
| --- | --- |
| c1cncc(COCC2CNCc3nccn3C2)c1 (configuration not stated) | 6.541 |
| CC(=O)Nc1ccc(CC(=O)N2CC(S(=O)(=O)C3CCCCC3)C2)cc1 | 1.653 |
| CC(C)(C)NC(=O)Cn1c(=O)n(Cc2ccco2)c2ncccc21 | 95.67 |
| CC(C)(NCC(=O)NCC1CC1)c1ccc2c(c1)OCCO2 | 87.25 |
| OC1(CN2CCCC2)COCCN(c2ncnc3[nH]cnc23)C1 (configuration not stated) | 9.273 |
| Cn1ncnc1-c1ccnc(NCc2ccccn2)n1 | -1.94 |
| O=C(C1CC(=O)N(C2CC2)C1)N1CCN(CCn2cccc2)CC1 (configuration not stated) | -24.19 |
| Cc1sc(NC(=O)CN2CCCC(c3ncc[nH]3)C2)c(C)c1C (configuration not stated) | 13.59 |
| CCOC(=O)N1CCN(C(=O)c2sc(-c3ccc(F)cc3)nc2C)CC1 | 5.729 |
| CC(C)[C@H](C)NC1CCN(c2ccc(-c3cscn3)cc2)CC1 | -7.145 |
| Cc1nn(C)c(C)c1C1CCCN1C(=O)CCNS(C)(=O)=O (configuration not stated) | 101.1 |
| CN(C)[C@@H]1CCN(S(=O)(=O)C2CC2)[C@H]1Cc1ccccc1.O=C(O)C(F)(F)F | 106 |
| CCS(=O)(=O)N(C)CC(=O)Nc1ccc(Br)cn1 | 11.17 |
| c1ccc(OCCCn2ccnc2-c2cn(C3CCNCC3)nn2)cc1 | 87.94 |
| O=C(c1ccccc1OC1CCCC1)N1CCCC(n2cncn2)C1 (configuration not stated) | 131.9 |
| NC(=O)C1CN(C(=O)Nc2ccc(SC(F)(F)F)cc2)CCO1 (configuration not stated) | 111.1 |
| CCC(C)(CC(=O)OC)NC(=O)c1ccc2[nH]ccc2c1 (configuration not stated) | -0.3166 |
| O=C(O)C(=O)O.c1cnc(-c2noc(C3CN(Cc4ccc5c(c4)CCO5)C3)n2)cn1 | 6.909 |
| Cc1ccc(CN(C)C(=O)CN2CCCC2c2cnn(C)c2)cc1 (configuration not stated) | -7.848 |
| CS(=O)(=O)N1CCCN(C(=O)c2ccc(Cn3ccccc3=O)o2)CC1 | 2.265 |
| CC(C)n1ccnc1C1CCCN(c2cc(C(=O)NC3CC3)ccn2)C1 (configuration not stated) | 11.95 |
| O=C(O)C(F)(F)F.O=C(O)C(F)(F)F.O=C(c1ccco1)N1CC[C@@H](N2CCOCC2)[C@@H]1Cc1ccncc1 | 0.4302 |
| Cc1cc(CN(C)C(=O)c2cccc(N3CCCC3=O)c2)no1 | 3.879 |
| CCOCC1CN(C(=O)c2ccoc2)Cc2cnn(C)c21 (configuration not stated) | 92.74 |

| Structure (SMILES) | Percent Effect [%] |
| --- | --- |
| CC(=O)N1CCC2(C1)c1ccccc1S(=O)(=O)N2C (configuration not stated) | 115.8 |
| O=C(CC(F)(F)F)N1CCc2[nH]nc(-c3ccc4c(c3)OCO4)c2C1 | -1.74 |
| Cc1nnc([C@@]23CCO[C@@H]2CCN(S(C)(=O)=O)C3)o1 | -9.969 |
| CCc1nnsc1C(=O)NCc1c(C)nn(CCOC)c1C | 22.53 |
| COC(=O)c1ccc(OC)c(CN2CCN(CC(C)C)C(=O)C2C)c1 (configuration not stated) | 1.65 |
| CN(Cc1cnn(C)c1)C(=O)NCc1csc(Br)c1 | 2.853 |
| CCOCC1CN(CCc2ccccc2)Cc2c1cnn2C (configuration not stated) | 9.007 |
| Cc1noc(C)c1C(C)NC(=O)N1CCC(NC(=O)c2ccsc2)CC1 (configuration not stated) | -3.825 |
| Cc1ccc(-c2nc(CC(=O)NCC3CCCN(C(C)C)C3)cs2)o1 (configuration not stated) | 19.88 |
| CCCc1cc(NC(=O)c2cccc(N3CCCNC3=O)c2)n[nH]1 | 11.29 |
| CN(C)c1cc(CC(NC(=O)C2CC2)c2ccccc2)nc(C2CC2)n1 (configuration not stated) | 92.65 |
| COc1ccccc1C(=O)N1CCC(Oc2ccc(C#N)cn2)CC1 | -9.351 |
| O=C1CCC(=O)N1c1nn(Cc2ccc(F)cc2)cc1Cl | 96.9 |
| Cc1ccnc(NC(=O)c2[nH]nc(C(C)C)c2Br)c1 | 97.23 |
| CC(C)c1n[nH]c(C2CN(CCc3cccs3)CCO2)n1 (configuration not stated) | 96.38 |
| O=C1CC[C@H]2CN(c3ncc(F)cn3)CC[C@H]2N1CCc1c[nH]cn1 | -5.494 |
| Cc1ccc(-n2cc(C(=O)N3CCCC(n4cccn4)C3)nn2)cc1 (configuration not stated) | 117.4 |
| CC1(C(=O)N2CCOCC2)CN(Cc2c[nH]cn2)CCO1 (configuration not stated) | 123.4 |
| NC(=O)N1CCCC(C(=O)N2CCc3c(nc(CC4CC4)[nH]c3=O)C2)C1 (configuration not stated) | 10.65 |
| CCN1C(=O)C(c2ccccc2)CC12CCN(CCO)CC2.O=C(O)C(F)(F)F (configuration not stated) | -6.556 |
| CN(C)CCN(Cc1cccc(C(F)(F)F)c1)C(=O)c1cc[nH]n1 | 1.923 |
| Cc1nnc(CN2CCN(C(C)c3nc(C4CC4)no3)CC2)o1 (configuration not stated) | 96.71 |
| CS(=O)(=O)N1CCC(Oc2ccc(C(=O)NC3CCOC3)cc2Cl)CC1 (configuration not stated) | 6.025 |
| Cc1noc2nc(C3CCN(Cc4cccnc4)CC3)cc(C(F)F)c12.Cl | -9.901 |

| Structure (SMILES) | Percent Effect [%] |
| --- | --- |
| CCN(C)c1ncnc2c1CCN(C(=O)c1cnccn1)CC2.O=C(O)C(F)(F)F | 3.18 |
| CC(C)NC(=O)CC(C)NCc1cc(Cl)ccc1F (configuration not stated) | 1.096 |
| N#Cc1cn(C2CC2)c(=O)n(Cc2cc(-c3cccs3)on2)c1=O | 15.09 |
| Cc1nn(C)c(C)c1C(=O)NCc1cccnc1OC1CCCC1 | 2.821 |
| Cn1ccc(CN2CCC(CN3CCOCC3)CC2)cc1=O | 93.59 |
| COc1ccccc1C(=O)NC(c1ccccn1)[C@H]1CC[C@H](CN)CC1 (some centres not stated) | 100.4 |
| CCOCC1CN(CC2CC2)Cc2cnn(C)c21 (configuration not stated) | -17.33 |
| CCCS(=O)(=O)N1CCC2(CC1)CN(C(=O)N(C)C)c1ccccc12 | -3.576 |
| COCCC1COC2(CCN(C(=O)C3CCCCC3)CC2)C1 (configuration not stated) | -0.113 |
| CN(C)C(C(=O)NCC(F)(F)F)c1cccc(F)c1 (configuration not stated) | -4.686 |
| CC(=O)Nc1sccc1C(=O)C(C)(C)C | 20.74 |
| CS(=O)(=O)CCN(CCc1cccc(F)c1)C1CC1 | 102.8 |
| O=C(NC1CC1)[C@H]1C[C@H]2OCC[C@H]2N(CC2CC2)C1.O=C(O)C(F)(F)F | -11.18 |
| Cc1nc(-c2c(-c3ccccc3)ncn2CCCN2CCOCC2)c[nH]1 | -4.456 |
| COC(C)c1nc(CN2CCCNCC2)cs1 (configuration not stated) | 4.679 |
| O=C(CN1CCN(CCO)CC1)NC(C1CC1)C1CC1 | -6.092 |
| Cn1ccc(CN2CCC(Oc3ccccc3)CC2)cc1=O | 0.4399 |
| CCN(C)C(=O)CN1CCC(c2cc(N3CCOCC3)nc(C)n2)CC1 | 11.68 |
| CN(C)CCOCc1nnc2n1CCN(Cc1ccsc1)C2.O=C(O)C(F)(F)F.O=C(O)C(F)(F)F | -13.86 |
| CCOCC(=O)Nc1ncc(I)cc1C | -8.606 |
| CC(C)=CCC/C(C)=C/CN1CCN(C)C2(CCNC(=O)CC2)C1 (configuration not stated) | 14.94 |
| COC1CCN(C(=O)COC(C)=O)CC(=O)N(C)c2ccccc21 (configuration not stated) | 102.8 |
| CNCC(=O)N1CCCC(c2ccnc(Nc3cnccn3)n2)C1 (configuration not stated) | 90.62 |
| CN(C)CCOCc1cncc2c1CCN(Cc1ccccn1)C2.O=C(O)C(F)(F)F.O=C(O)C(F)(F)F.O=C(O)C(F)(F)F | 94.64 |
